From PubChem
SENP6 inh: inhibitors of human SENP6 protease; inhibition, % at 10 µM; Recombinant SENP6 catalytic domain, aminoluciferin luminescence; Q9GZR1; 330,000 compounds, 1.8% hits;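 active = inhibition above about 50% at the single tested dose, limit read from the data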;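 also: plate controls were DMSO wells with enzyme for no effect and DMSO wells lacking enzyme for full effect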
HSP90 refold inh: blocks HSP90-mediated luciferase refolding in reticulocyte lysate. Rabbit reticulocyte lysate, luciferase refolding luminescence, 3 h. 290,000 compounds, 0.91% hits. inhibition, % at 5.6 µM;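 active = inhibition above the screen-wide mean plus 3 SD, computed separately per campaign, cut at about 16% in these data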;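 also: 0% = DMSO wells and 100% = 60 µM geldanamycin wells; inhibitors lower the luminescence because luciferase stays unfolded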
SENP8 block-1: inhibitors of human SENP8 protease; Q96LD8; recombinant SENP8, Nedd8 substrate fluorescence; inhibition, % at 20 µM; 360,000 compounds, 0.64% hits; in the data active = inhibition mostly above about 40%, no sharp cut-off; inactive = mostly below about 27%
Target sequence (Q96LD8 whole entry, looked up): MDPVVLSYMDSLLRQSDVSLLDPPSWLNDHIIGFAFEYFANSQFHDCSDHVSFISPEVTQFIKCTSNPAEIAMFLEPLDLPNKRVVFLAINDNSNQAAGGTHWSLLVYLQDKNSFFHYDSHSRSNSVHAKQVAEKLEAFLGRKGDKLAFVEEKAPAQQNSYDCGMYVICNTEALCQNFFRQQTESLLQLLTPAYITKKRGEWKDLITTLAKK
SENP7 block: blocks the human protease SENP7. Q9BQF6. recombinant SENP7, Z-RLRGG-aminoluciferin luminescence, 40 min. inhibition, % at 5 µM. 330,000 compounds, 1.5% hits. AID 434973;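 active = inhibition above about 50% at the single test dose, limit read from the data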;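 also: plate controls were DMSO with enzyme for no effect and no enzyme buffer wells for full effect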
SENP8 block-2: blocks the human protease SENP8 | purified SENP8, Z-RLRGG-aminoluciferin cleavage, luminescence | 330,000 compounds, 1.2% hits | inhibition, % at 10 µM | AID 2540; in the data active = inhibition above about 50%
SENP8 conf: human SENP8 inhibition, confirmed | 6,200 compounds, 40% hits | Recombinant SENP8, Z-RLRGG-aminoluciferin luminescence, 60 min | inhibition, % at 12.5 µM | shares compounds with SENP7 block;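 active = mean inhibition across replicates above about 50%, limit read from the data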
SENP6 confirm: confirmation of human SENP6 protease inhibitors; shares compounds with SENP7 block; inhibition, % at 12.5 µM; 6,200 compounds, 58% hits; AID 488915; recombinant SENP6, Z-RLRGG-aminoluciferin luminescence
SENP7 conf: human SENP7 inhibition, confirmed; shares compounds with SENP7 block; recombinant SENP7, Z-RLRGG-aminoluciferin luminescence, 40 min; inhibition, % at 12.5 µM; 6,200 compounds, 69% hits; AID 488917
Casp3 select: caspase-3 inhibition (SENP selectivity assay); shares compounds with SENP7 block; purified caspase-3, Z-DEVD-aminoluciferin luminescence, 60 min; inhibition, % at 12.5 µM; 6,200 compounds, 60% hits; AID 488918;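 active = mean inhibition above about 50%, limit read from the data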;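 also: plate controls were enzyme with DMSO for no effect and wells without caspase-3 for full effect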
Target sequence (P42574 28-227 limits assumed): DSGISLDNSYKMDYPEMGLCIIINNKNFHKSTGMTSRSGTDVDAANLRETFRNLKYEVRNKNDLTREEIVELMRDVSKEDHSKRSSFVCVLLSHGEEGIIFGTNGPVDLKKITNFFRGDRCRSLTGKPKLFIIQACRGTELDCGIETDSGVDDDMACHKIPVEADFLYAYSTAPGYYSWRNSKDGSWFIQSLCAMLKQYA
Luc interf: interferes with luciferase luminescence in SENP counter-screen; shares compounds with SENP7 block; Pre-incubated SENP8/Z-RLRGG-aminoluciferin, luciferase luminescence interference; inhibition, % at 12.5 µM; 6,200 compounds, 39% hits; AID 488919;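 active = mean inhibition above about 50% when retested at one dose, limit read from the data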;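 also: plate controls were DMSO wells with completed reaction for no effect and substrate without enzyme for full effect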
Starred values were filed as active, the others as inactive; i = inactive; . = not tested or not shown. Shown are actives, neighbours in structure and some others; about 2.8% of the full set was active somewhere.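 The calls were made as follows, unless noted: active = mean inhibition above about 50% in the one-dose retest (limit read from the data); inactive = the rest.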

SMILES | SENP6 inh | HSP90 refold inh | SENP8 block-1 | SENP7 block | SENP8 block-2 | SENP8 conf | SENP6 confirm | SENP7 conf | Casp3 select | Luc interf
COc1ccccc1-c1nc(-c2ccc(Br)cc2)no1 | 71* | 2 | -7 | 0 | 70* | 0 | 11 | 22 | 10 | 7
CCOC(=O)c1sc(=NC(=O)c2ccc(Cl)s2)n(C)c1C | -24 | 7 | -402 | 53* | 8 | 13 | 12 | 28 | 23 | 12
COc1cccc(/C=N/NC(=O)CNC(=O)/C=C\c2ccccc2)c1O | 9 | -1 | -72 | 14 | 10 | . | . | . | . | .
CC(C)(C)c1ccc(C(=O)Nc2cccnc2)cc1 | 69* | 3 | 9 | 62* | 53* | 12 | 55* | 86* | 66* | 62*
Cc1nn(-c2ccc(NC(=O)c3ccncc3)cc2)c(C)c1Cl | -20 | -1 | 12 | -7 | 4 | . | . | . | . | .
c1ccc(CCNc2ncnc3c2cnn3-c2ccccc2)cc1 | 58* | 9 | 8 | 0 | 44 | 58* | 51* | 82* | 39 | 37
COc1ccc(NC(=O)Nc2ccc(F)cc2F)c(C)c1 | -3 | 2 | 18 | 4 | 1 | . | . | . | . | .
c1cncc(CN=C2Nc3ccccc3CS2)c1 | 21 | 1 | 9 | 4 | -5 | . | . | . | . | .
O=C(CC1SC(N2CCCC2)=NC1=O)Nc1ccc(C(=O)NCc2ccccc2F)cc1 (stereo not given) | . | . | 18 | . | . | . | . | . | . | .
O=C(NCC1CC1)c1ccc2c3n(nc2c1)-c1ccccc1CO3 | 82* | . | -224 | 68* | 78* | 83* | 84* | 98* | 92* | 80*
CC(=O)N(CN1C(=O)c2ccccc2C1=O)c1cccc(C)c1 | -10 | 4 | 15 | -6 | -1 | . | . | . | . | .
CC(=O)c1c(C)[nH]c(C(=O)Nc2ccc3c(c2)OCCO3)c1C | 58* | 4 | 16 | 58* | 23 | 57* | 53* | 84* | 75* | 60*
COc1oc(-c2ccccc2)nc1C(F)(F)F | 7 | -1 | -2 | 71* | 2 | -18 | -6 | -9 | 5 | -4
CS(=O)(=O)c1ccc2nc(NC(=O)c3cccc([N+](=O)[O-])c3)sc2c1 | 95* | -2 | -14 | 97* | 95* | 98* | 99* | 102* | 97* | 78*
O=C(Cn1c(C(F)(F)F)nc2ccccc21)Nc1ccccc1C(=O)O | -10 | -3 | 4 | 3 | -3 | . | . | . | . | .
COc1ccc(C/C(N)=N/OC(=O)c2cccs2)cc1 | -4 | -2 | 6 | 0 | -3 | . | . | . | . | .
Nc1cccc(-c2nc3ccccc3s2)c1 | 100* | -3 | i | 100* | 93* | 96* | 98* | 103* | 96* | 97*
CC1CCCCN1S(=O)(=O)c1ccc(-n2cnnn2)cc1 (stereo not given) | -23 | 2 | 4 | 7 | 5 | . | . | . | . | .
Cc1ccc2nc(N3C(=O)C(O)=C(C(=O)c4ccco4)C3c3cccs3)sc2c1 (stereo not given) | 74* | 0 | -62 | 46 | 53* | 7 | 10 | 29 | 38 | 15
N#C/C(=N\Nc1ccc(Cl)c(Cl)c1)C(=O)C1CC1 | 96* | -3 | 35 | 77* | 93* | 92* | 98* | 100* | 87* | 45
Oc1ccccc1-c1cc(-c2ccc(F)cc2)n[nH]1 | 94* | 0 | 5 | 94* | 89* | 94* | 94* | 100* | 72* | 80*
COc1ccc(C(=O)COC(=O)c2cccs2)cc1 | 94* | . | 10 | 100* | 92* | 94* | 95* | 102* | 96* | 93*
Cc1ccc(-c2cnn(-c3ccccc3)c2N)cc1 | 91* | 14 | 12 | 95* | 89* | 93* | 94* | 101* | 95* | 62*
COc1ccccc1Cc1nc(-c2ccc(Br)o2)no1 | -1 | 0 | -4 | 5 | -3 | . | . | . | . | .
